# Screens deposited in PubChem BioAssay by National Center for Advancing Translational Sciences (NCATS).
# AmpC inh detg – AmpC beta-lactamase inhibition with detergent present. P00811. AmpC hydrolysis of nitrocefin, absorbance 480 nm, 0.01% Triton. Potency, µM (titrated, usually from 114 µM), for inactives: at the top dose activity change, negative = inhibition, actives largely listed as inhibitors. 370,000 compounds, 0.041% hits;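 further: potency means the concentration at half of the fitted maximal effect; 0% = no-compound wells and -100% = no-enzyme wells; nearly all actives have a fitted effect of over 25% in size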
# Target sequence (P00811 whole entry, looked up): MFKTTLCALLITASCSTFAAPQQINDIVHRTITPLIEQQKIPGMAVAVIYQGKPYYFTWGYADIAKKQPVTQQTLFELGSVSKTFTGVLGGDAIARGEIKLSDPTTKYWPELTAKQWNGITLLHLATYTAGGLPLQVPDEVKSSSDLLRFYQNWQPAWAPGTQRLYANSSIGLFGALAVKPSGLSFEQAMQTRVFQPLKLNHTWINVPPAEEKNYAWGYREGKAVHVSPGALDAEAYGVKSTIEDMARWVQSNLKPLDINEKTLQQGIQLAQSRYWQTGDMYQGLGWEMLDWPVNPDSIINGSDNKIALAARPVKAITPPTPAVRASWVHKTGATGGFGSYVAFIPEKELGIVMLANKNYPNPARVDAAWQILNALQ
#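 AmpC (5.3 nM in the dispensed reagent) in 20 mM phosphate pH 7.0 with 0.01% (detergent screen) or 0.0001% Triton X-100 was preincubated with compounds for 15 min at room temperature. Nitrocefin was then added from an 800 uM solution, and hydrolysis was followed at 480 nm.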
# AmpC inh no detg – inhibitors of E. coli AmpC beta-lactamase without detergent | Potency, µM (titrated, usually from 57.1 µM), for the others: at the highest dose activity change, negative = inhibition, usual class: inhibitors | AmpC nitrocefin hydrolysis, absorbance 480 nm, 0.0001% Triton | P00811 | 330,000 compounds, 0.52% hits;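 further: potency means the concentration at half of the fitted maximal effect; plate controls were no compound for no effect and no enzyme for full effect; nearly all actives have a fitted effect of over 20% in size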
#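 AmpC (5.3 nM in the dispensed reagent) in 20 mM phosphate pH 7.0 with 0.01% (detergent screen) or 0.0001% Triton X-100 was preincubated with compounds for 15 min at room temperature. Nitrocefin was then added from an 800 uM solution, and hydrolysis was followed at 480 nm.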
# AMA1-RON2 inh – disrupts binding of P. falciparum AMA1 to RON2; 360,000 compounds, 0.2% hits; AlphaScreen AMA1-biotinylated RON2 peptide binding; AID 720542; Potency, µM (highest dose often 58.2 µM), inactives show at the highest dose activity change, negative = inhibition, actives largely listed as inhibitors;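 further: potency means the concentration at half of the fitted maximal effect; 0% = vehicle wells and -100% = peptide control; nearly all actives have a fitted effect of over 45% in size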
#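 AMA1 (3D7) with his tag at 25 nM final met compounds first, then biotinylated RON2 peptide at 25 nM; detection used donor plus acceptor beads, 10 µg/mL apiece, read by AlphaScreen after 30 min at room temperature.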
# Shiga inhibitor – Shiga toxin inhibition | Vero cells, Shiga toxin protein synthesis inhibition reporter | 290,000 compounds, 9.2% hits | inhibition, % at 38.7 µM; in the data active means inhibition mostly above about 28%, no sharp cut-off; inactive means mostly below about 43%; further: 0% is about no effect
# SARS PLpro yeast – inhibitors of SARS-CoV papain-like protease in yeast | S. cerevisiae expressing SARS-CoV PLpro, growth rescue | Potency, µM (doses to about 32.9 µM), for the others: at the top dose activity, positive = growth rescue, hits mostly activators | 330,000 compounds, 0.19% hits; calls by dose curve; further: potency means the concentration at half of the fitted maximal effect; 0% is about no effect; nearly all actives have a fitted effect of over 55% in size
# Cycloheximide cs – counter-screen for Shiga toxin inhibitors: cycloheximide protein synthesis inhibition. AID 2314. max response, %. 300,000 compounds, 12% hits. cell reporter, cycloheximide protein synthesis inhibition counterscreen; in the data active means max response mostly above about 13%, no sharp cut-off; inactive means mostly below about 14%; further: read at 38.3 µM for the half of the compounds with a filed dose; 0% is about no effect
# * = called active by the depositor; ? = inconclusive; · = no result given; [ ] = another dose, or the depositor's remark. This excerpt belongs to a sample that is enriched for hits. Unless noted, the call rests on the fitted dose curve; in most records, active means well fitted curve in the direction sought with a large enough effect; inconclusive means small, poorly fitted or top-dose-only effect, or another doubt; inactive means no such curve, though single readings can be large; an effect the other way counts as inactive or inconclusive.
SMILES,AmpC inh detg,AmpC inh no detg,AMA1-RON2 inh,Shiga inhibitor,SARS PLpro yeast,Cycloheximide cs
Cc1onc(-c2ccccc2)c1-c1ccnn1S(=O)(=O)c1ccc(Cl)cc1,3%,-42%,5%,88*,-3%,44*
COc1ccc(N2CCN(C(=O)c3cn(C4CCCCC4)c(=O)c4c3c3ccccc3n4C)CC2)cc1,4%,·,·,·,·,·
COCC(=O)Nc1ccc2c(c1)[C@@H]1C[C@H](CC(=O)OC)O[C@H](CO)[C@@H]1O2,·,·,4%,·,·,·
O=C(NC(N1CCOCC1)C(Cl)(Cl)Cl)c1ccc(Br)cc1 (centres undefined),-3%,-30%,-4%,10,-2%,13
O=C(N/N=C\c1cccs1)c1sccc1-n1cccc1,1%,-14%,7%,35,-2%,24
c1ccc(-c2onc3c2CCCC3)cc1,1%,-16%,0%,71*,-8%,16*
CCCCC(=O)Nc1ncc(Br)s1,-14%,-9%,2%,32,-2%,11*
CCN(CC)S(=O)(=O)c1ccc(C(=O)NCc2n[nH]c(=S)n2Cc2ccccc2)cc1,3%,-12%,68%,-14,-4%,-4
O=C(Nc1ccccc1)C1=C[C@H](c2csc3ccccc23)C[C@H](OCCCCO)O1,-5%,37%,-9%,6,-3%,12*
N/C(=N\O)c1ccc(NC(=O)c2ccc(Br)o2)cc1,0%,-17%,3%,81*,-3%,45*
CN1/C(=C\C=N\O)C(C)(C)c2ccccc21,-3%,-20%,-9%,50,-5%,-2
Cc1ccc(NC(=O)/C=C/c2cccs2)c([N+](=O)[O-])c1,4%,-23%,-17%,63*,11%,41*
COc1cc2[nH]c(=O)c(C(=O)NCCCN3CCOCC3)c(O)c2cc1OC,-2%,48%,-13%,-17,0%,-1
COc1ccc2c(=O)c(-c3nc(C)cs3)coc2c1,?,-7%,1%,79*,-12%,45*
Cc1ccc(C)c(N(Cc2cc3ccc(C)cc3[nH]c2=O)C(=O)c2ccco2)c1,-4%,-14%,-2%,-2,0%,-2
COc1cccc2c1O/C(=N\O)C(C(=O)Nc1cccc(Br)c1)C2 (centres undefined),-3%,-33%,-12%,80*,0%,33*
O=C(COc1ccccc1Cl)Nc1ccc(N2CCCC2)cc1,-1%,176%,-13%,53*,-1%,25*
Cc1cc(SCC(=O)N/N=C/c2ccco2)nc2ccccc12,2%,-38%,44%,19,-1%,1
CCOCC(=O)Nc1c(C(=O)Nc2ccc3c(c2)OCCO3)oc2ccccc12,3%,58%,0%,126*,-1%,37*
C=CCOC(=O)/C(=C\c1ccccc1)NC(=O)c1ccc(C)cc1,3%,-16%,0%,100*,0%,36*
COC(=O)C(C)N1C(=O)S/C(=C\c2cc(C)n(-c3ccccn3)c2C)C1=O (centres undefined),3%,100%,-13%,90*,4%,43*
CCCN1CN(Cc2ccccc2)CC2=C1CC(C)(C)CC2=O,-12%,43%,5%,31,8%,2
O=C(C[n+]1cc(Br)cc2ccccc21)c1ccccc1,1%,-17%,-5%,11,3%,9
O=C(/C=C/c1ccco1)N1CCCC(c2ccccc2)C1 (centres undefined),?,-17%,0%,47*,-2%,23*
Clc1cccc(-c2cc3nc4c(c(N5CCOCC5)n3n2)CCCC4)c1,-11%,74%,29%,46,-21%,22*
SMILES,AmpC inh detg,AmpC inh no detg,AMA1-RON2 inh,Shiga inhibitor,SARS PLpro yeast,Cycloheximide cs
Cc1cc(Cl)ccc1OCC(=O)NNC(=O)c1ccco1,2%,-5%,39%,35*,-7%,35*
CCCCCCCCNC(=O)c1cnsn1,-10%,-19%,?,18,-24%,-1
BrCC1C[n+]2c(SCc3ccccc3)nc3sc4c(c3c2O1)CCCC4 (centres undefined),1%,5%,-15%,80*,-1%,31*
CCN(CC)S(=O)(=O)c1cc(C(=O)Oc2cccc(-c3cnc4ccccc4n3)c2)ccc1Br,-3%,-8%,1%,65*,-4%,61*
CC(=O)NCC(=O)N(c1ccccc1)C1(C(=O)NC2CCCCC2)CCCCC1,0%,58%,0%,-30,-6%,-3
NC(=O)CC(NC(=O)c1ccccc1)c1ccc(NCCOc2ccccc2)c([N+](=O)[O-])c1 (centres undefined),3%,-40%,-16%,-3,1%,-1
Cn1c(C(=O)NCCN2CCOCC2)cc2sccc21,-10%,-16%,-26%,72,-4%,36
CCNC(=O)COC(=O)c1cc(-c2ccc(OC)cc2)nc2ccccc12,-4%,61%,7%,-18,-19%,1
Cc1ccc(C)c(NS(=O)(=O)c2c(C)ccc3nsnc23)c1,-9%,-45%,-9%,-6,-1%,-1
COC(=O)CN1C(=O)C(C)(C)Oc2ccc(C(=O)Nc3ccccc3F)cc21,2%,1%,9%,6,-2%,14
CCOC(=O)/C(=C/c1c[nH]c2ccccc12)NC(C)=O,-1%,0%,?,9,3%,1
CN1CCN(/N=C/c2ccc(OCc3ccccc3)cc2)CC1,3%,44%,-20%,107*,-1%,65*
COc1ccc(C(CNC(=O)c2oc3cc(C)c(Cl)cc3c2C)N2CCCCC2)cc1 (centres undefined),-1%,-18%,8%,-9,6%,-5
Cc1nnc(CN(C)C(=O)c2cc(COc3ccc(F)cc3Cl)on2)o1,3%,16%,10%,93*,24%,38*
CC1Cc2ccccc2N1C(=O)CN1CCN(S(=O)(=O)c2cccs2)CC1 (centres undefined),-4%,27%,-12%,·,-4%,·
Nc1ccc(Oc2cc(N)cc(Oc3ccccc3)c2)cc1,-3%,-35%,-15%,68*,2%,44*
CC1(CCc2ccccc2)NC(=O)N(CC(=O)N2CCc3ccccc32)C1=O (centres undefined),·,·,3%,·,·,·
CC(C)CN(C(=O)CC1OC(=O)c2ccccc21)c1c(N)n(Cc2ccccc2)c(=O)[nH]c1=O (centres undefined),-21%,-16%,4%,·,-9%,·
COc1ccc(-c2c(C)nn3c(N)c(-c4ccccc4)cnc23)cc1OC,-7%,38%,96%,88,-2%,18*
CS(=O)(=O)c1ccc2nc(NC(=O)CC3CCCC3)sc2c1,?,-32%,2%,53*,-1%,24*
NNC(=S)NC1CC2CC1C1C=CCC21 (centres undefined),4%,-30%,46%,28,8%,12*
O=C(NCCc1ccccc1)Nc1cccc(Cl)c1,-6%,-51%,8%,40,-38%,49*
CC(C)(C)OC(=O)N[C@@H](Cc1ccccc1)[C@H](O)c1ccco1,12%,1%,0%,40,0%,20*
COc1cc(/C=N/NS(=O)(=O)c2ccc(C)c([N+](=O)[O-])c2)ccc1O,-12%,-38%,-4%,122*,1%,36*
Cc1ccc(OCc2ccc(C(=O)O)o2)c([N+](=O)[O-])c1,-12%,-17%,8%[11.6 µM],22,1%,13*
